A selection: hits, their analogues and other compounds. The true share with any hit is near 5.2%.
NR3A LBD binder: binders of NR3A ligand-binding domain, primary screen, biophysical, differential scanning fluorimetry, uHTS; Glutamate receptor ionotropic, NMDA 3A (GRIN3A) ligand-binding domain; NR3A LBD differential scanning fluorimetry, Tm shift; 0% = protein alone, 100% = glycine-bound protein; Tm shift relative to glycine control, % at 25 µM; hit rate 2.5% among 340,000; AID 1259313, 2017;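 active means melting temperature shift of at least 10% of the positive control shift, at one fixed dose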
esBAF inh: Bmi1 luciferase reporter increase in mESCs, primary screen, esBAF inhibitor project, mouse ES cells, Bmi1 luciferase knock-in, single point; hit rate 2% among 350,000; AID 602393, 2012; 24 h; 100% = twice the neutral-well signal; reporter increase, % at 12.5 µM; in the data active means activation above about 40%;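 further: a rise in the Bmi1 reporter signal indicates esBAF inhibition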
SKN-1 block: suppressors of acrylamide-induced Pgst-4::GFP reporter in worms, primary screen, SKN-1 inhibitor project, whole organism, uHTS, GFP/RFP fluorescence ratio, strain VP596; C. elegans VP596 Pgst-4::GFP/RFP ratio, 24 h; inhibition, % at 21.8 µM; hit rate 0.49% among 360,000;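 active means interference check ratio from 0.5 to 1.5 plus GFP to RFP signal ratio inhibition reaching or exceeding a fixed threshold, cut at about 30% in these data, passing the limit was not always enough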
Vif inh: HIV Vif self-association inhibitors, primary screen, imaging, HEK293T, single point; AID 602346, 2012; inhibition, % at 7.49 µM; hit rate 0.35% among 340,000; HEK293T cells, Vif self-association by quenched fluorescence, 24 h; in the data active means inhibition above about 50%, passing the limit was not always enough
SMARCA2 activ: SMARCA2 (BRM) function activators, primary screen, cell-based, luminescence, high throughput; activation, % at 9.1 µM; hit rate 1% among 370,000; AID 652017, 2013; MG213 cells, MMTV-luciferase reporter, dexamethasone, overnight; in the data active means activation above about 7.8%
NadD block: inhibitors of S. aureus NadD, primary screen, biochemical, colorimetric, uHTS | inhibition, % at 20 µM | hit rate 0.78% among 360,000 | purified NadD enzyme, colorimetric absorbance read-out | AID 602399, 2012; in the data active means inhibition above about 26%
Ring1 derepress: Ring1 mRNA increase in mouse ESCs, confirmation, esBAF inhibitor project, cell-based, mouse ESC, RT-qPCR, cherry-pick; shares compounds with esBAF inh; mouse ESC E14, Ring1 mRNA RT-qPCR fold change; fold change at 33 µM; 550 tested, under 10 active; AID 743176, 2013;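 active means Ring1 gene expression raised more than 2-fold over untreated cells in both replicates at either tested dose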;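 further: Ring1 transcript normalised to actin housekeeping signal by TaqMan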
Fgf4 repress: Fgf4 mRNA decrease in mouse ESCs, confirmation, esBAF inhibitor project, cell-based, mouse ESC, RT-qPCR, cherry-pick. Fgf4 expression fold change at 33 µM. shares compounds with esBAF inh. mouse ESC E14, Fgf4 mRNA qPCR fold change; stronger effect = lower value. AID 743177, 2013. hit rate 4% among 550;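 active means Fgf4 expression under 0.8 fold of control in both repeat measurements at one or both tested doses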;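 further: Fgf4 transcript normalised to actin in duplex TaqMan qPCR; cells exposed to compound for 24 h before lysis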
Bmi1 derepress: esBAF inhibition via Bmi1 de-repression, confirmation, cell-based, RT-qPCR, mouse ESC, single point, cherry-pick. 550 tested, under 10 active. fold change at 33 µM. shares compounds with esBAF inh. mouse ESE14 ES cells, Bmi1 mRNA qPCR fold; stronger effect = higher value;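 active means Bmi1 expression fold change above 6 at either tested concentration, seen in replicate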
A549 cytotox: A549 cell cytotoxicity, cytotoxicity control, plate reader, single point, cherry-pick; shares compounds with esBAF inh; cell viability change % (negative = cytotoxic), % at 25 µM, hits read low; 550 tested, under 10 active; AID 743188, 2013; call rule not given here
HepG2 tox SP: HepG2 cell cytotoxicity, cytotoxicity control, plate reader, single point, cherry-pick | shares compounds with esBAF inh | stronger effect = lower value | activity change, negative = inhibition, % at 25 µM | hit rate 4% among 550 | AID 743189, 2013; in the data active means activity change below about -50%
HEK293 tox SP: HEK293 cell cytotoxicity, cytotoxicity control, plate reader, single point, cherry-pick | hit rate 3% among 550 | shares compounds with esBAF inh | activity change, negative = inhibition, % at 25 µM, hits read low; in the data active means activity change below about -38%, passing the limit was not always enough
NadD inh conf: inhibitors of S. aureus NadD, confirmation, biochemical, colorimetric, single concentration. shares compounds with NadD block. purified S. aureus NadD, colorimetric enzyme assay. inhibition, % at 20 µM. hit rate 13% among 2,000; in the data active means inhibition mostly above about 42%, no sharp cut-off; inactive means mostly below about 42%
SMARCA2 conf: SMARCA2 (BRM) function activators, confirmation, cell-based, luminescence, triplicate | shares compounds with SMARCA2 activ | MG213 cells, MMTV-luciferase with dexamethasone, overnight; MG213 cells expressing E1A, Rb sequestered; DMSO wells 0%, reference activator 100% | activation, % at 9.1 µM | hit rate 30% among 3,500 | AID 652260, 2013;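 active means activation above its plate's cutoff, the mean activation of tested wells plus 3 SD, cut at about 7.9% in these data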
VP16 Luc act: GAL4-VP16 luciferase reporter activation, counter-screen for SMARCA2 (BRM) activator project, cell-based, pG5luc, luminescence, high throughput. hit rate 41% among 3,500. HEK293 GAL4-VP16 pG5luc reporter; scaled: DMSO wells 0%, SAHA wells 100%. activation, % at 9.1 µM. shares compounds with SMARCA2 activ;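 active means activation above the solvent-only control well mean plus 3 SD, averaged across control plates, cut at about 5.2% in these data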
Of the large screens only hits and unclear results are named; the others gave an inactive call (follow-up assays come after a bar, where shown).

CNC(=O)C[C@H]1CC[C@@H]2[C@H](COc3ccc(NC(=O)NCc4ccccc4)cc3C(=O)N2C)O1	none (no result: NR3A LBD binder, SKN-1 block, Vif inh, SMARCA2 activ, NadD block)
C[C@H]1CN([C@@H](C)CO)C(=O)Cc2cc(NS(=O)(=O)c3ccccc3)ccc2O[C@@H]1CN(C)C(=O)Nc1ccc(C(F)(F)F)cc1	none (no result: NR3A LBD binder, SKN-1 block, Vif inh, SMARCA2 activ, NadD block)
CCc1nnc(NS(=O)(=O)c2ccc(N/C=C\C(=O)c3ccc4ccccc4c3)cc2)s1	NR3A LBD binder 14, NadD block 30 (no result: esBAF inh) | NadD inh conf 50
Cc1ccnc(NC(=O)c2ccccc2[N+](=O)[O-])c1	none
Cc1ccc(S(=O)(=O)N(C)C[C@@H]2Oc3ccc(NC(=O)Nc4ccc5c(c4)OCO5)cc3CC(=O)N([C@H](C)CO)C[C@@H]2C)cc1	none (no result: NR3A LBD binder, SKN-1 block, Vif inh, SMARCA2 activ, NadD block)
c1ccc(-c2ccc(CN3C[C@@H]4C(c5ccccc5)C5(c6cccnc6)CC4(C5)[C@H]3c3ccccc3)cc2)cc1 (stereo partly specified)	NadD block 52 | NadD inh conf inactive
CCC(=O)Nc1ccc(Cl)c(NC(=S)NC(=O)COc2ccccc2)c1	none (no result: esBAF inh)
Nc1cccc(N=[N+]([O-])c2cccc(N)c2)c1	esBAF inh 76.9, SMARCA2 activ 8.8 | Ring1 derepress inactive | Fgf4 repress inactive | Bmi1 derepress inactive | A549 cytotox inactive | HepG2 tox SP inactive | HEK293 tox SP inactive | SMARCA2 conf 12.5 | VP16 Luc act 6.9
Cc1ccc(C)c(NC(=O)c2cc(-c3cc(C)c(C)cc3O)n[nH]2)c1	NR3A LBD binder 28.4, esBAF inh 57.4, SMARCA2 activ 11.0 | Ring1 derepress inactive | Fgf4 repress inactive | Bmi1 derepress inactive | A549 cytotox inactive | HepG2 tox SP inactive | HEK293 tox SP inactive | SMARCA2 conf inactive | VP16 Luc act 5.9
